Laboratory results: ChEMBL document CHEMBL3988442, “University of Dundee, Small-Polar-MMV Screening Library” (2021)
For some of these results: Entries with a potency or affinity are not part of this list.

How the values were obtained:
Design in all cases: scale not given: direction of the effect not stated beside the values
[1] = molecular target: Protein translocase subunit SecA (Escherichia coli (strain K12)) (UniProt P10408); test: Assay to Identify E. coli SecA ATPase Inhibitors; assay type: functional; conditions: 30 µM
[2] = molecular target: T1, Ubiquitin-activating enzyme e1, putative (Leishmania donovani (strain BPK282A1)) (UniProt E9BSI1); test: Leishmania donovani Ubiquitin Activating Enzyme (LdE1); assay type: functional; conditions: 30 µM
T1 sequence (whole entry): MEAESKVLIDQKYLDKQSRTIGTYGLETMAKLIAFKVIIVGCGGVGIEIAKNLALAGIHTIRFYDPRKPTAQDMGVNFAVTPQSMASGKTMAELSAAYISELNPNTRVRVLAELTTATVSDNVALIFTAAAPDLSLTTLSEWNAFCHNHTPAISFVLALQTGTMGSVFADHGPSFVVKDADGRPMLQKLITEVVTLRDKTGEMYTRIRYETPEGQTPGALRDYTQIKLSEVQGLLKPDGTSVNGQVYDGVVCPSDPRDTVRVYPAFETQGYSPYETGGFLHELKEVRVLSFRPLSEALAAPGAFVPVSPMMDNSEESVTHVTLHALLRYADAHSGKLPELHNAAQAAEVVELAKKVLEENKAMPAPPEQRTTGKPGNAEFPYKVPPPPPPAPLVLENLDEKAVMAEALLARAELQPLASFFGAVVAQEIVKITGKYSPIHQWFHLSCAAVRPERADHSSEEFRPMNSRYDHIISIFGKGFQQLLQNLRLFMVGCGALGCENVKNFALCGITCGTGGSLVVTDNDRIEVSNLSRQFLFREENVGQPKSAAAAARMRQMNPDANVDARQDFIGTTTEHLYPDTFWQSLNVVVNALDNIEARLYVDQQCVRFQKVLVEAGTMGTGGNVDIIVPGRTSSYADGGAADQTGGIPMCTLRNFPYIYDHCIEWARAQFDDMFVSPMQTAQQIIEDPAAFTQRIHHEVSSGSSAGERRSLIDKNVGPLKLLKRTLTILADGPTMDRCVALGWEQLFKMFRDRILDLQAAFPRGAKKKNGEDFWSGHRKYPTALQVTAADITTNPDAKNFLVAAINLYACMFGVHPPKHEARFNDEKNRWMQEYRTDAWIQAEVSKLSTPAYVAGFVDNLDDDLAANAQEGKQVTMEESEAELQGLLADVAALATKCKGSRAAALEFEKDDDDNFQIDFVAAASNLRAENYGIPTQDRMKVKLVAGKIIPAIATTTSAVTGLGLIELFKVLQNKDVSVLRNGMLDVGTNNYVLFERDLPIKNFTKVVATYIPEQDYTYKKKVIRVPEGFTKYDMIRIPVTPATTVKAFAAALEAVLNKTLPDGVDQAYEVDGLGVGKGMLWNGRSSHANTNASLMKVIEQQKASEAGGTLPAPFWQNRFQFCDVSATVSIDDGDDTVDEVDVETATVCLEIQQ

[3] = molecular target: AMP-activated protein kinase, AMPK (Homo sapiens) (UniProt P54646+O43741+P54619+Q9UGJ0+Q9Y478+Q13131+Q9UGI9); test: AMP-dependent Kinase enzyme assay. An in vitro enzyme assay that detects ADP turnover that is directly proportional to AMPK activity. This uses naive AMPK that is activated during the assay with MK-8722; assay type: functional; conditions: 30 µM
[4] = molecular target: Sialic acid-binding Ig-like lectin 9 (Homo sapiens) (UniProt Q9Y336); test: Hs-Siglec9 ALPHAscreen SOP 20170721; conditions: 10 µM
Trypanosoma cruzi = test: Trypanosoma cruzi phosphomannomutase and mannose-1-phosphate guanylyltransferase assay; assay type: functional; conditions: 10 µM
[5] = molecular target: T2, Arginase-2, mitochondrial (Homo sapiens) (UniProt P78540); test: in vitro enzyme assay to detect the production of urea directly proportional to the activity of Arginase II; assay type: functional; conditions: 33.3 µM; also: in the data most compounds retested in dose-response had high values
T2 sequence (whole entry): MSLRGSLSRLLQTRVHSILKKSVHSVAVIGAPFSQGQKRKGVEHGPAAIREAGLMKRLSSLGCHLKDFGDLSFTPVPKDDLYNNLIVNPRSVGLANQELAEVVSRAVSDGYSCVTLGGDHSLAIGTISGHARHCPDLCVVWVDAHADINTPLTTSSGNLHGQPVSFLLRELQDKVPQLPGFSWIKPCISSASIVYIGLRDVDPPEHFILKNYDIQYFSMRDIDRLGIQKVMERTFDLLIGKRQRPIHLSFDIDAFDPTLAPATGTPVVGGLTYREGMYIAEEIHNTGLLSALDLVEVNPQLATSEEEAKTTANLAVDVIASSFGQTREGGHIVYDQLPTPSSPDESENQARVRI

[6] = molecular target: T3, Proteasome subunit beta (Trypanosoma cruzi) (UniProt O96673); test: Trypanosoma cruzi proteasome chymotrypsin-like activity (TcProtChymo) assay.; also: in the data most compounds retested in dose-response had high values; assay type: functional; conditions: 9.37 µM
T3 sequence (whole entry): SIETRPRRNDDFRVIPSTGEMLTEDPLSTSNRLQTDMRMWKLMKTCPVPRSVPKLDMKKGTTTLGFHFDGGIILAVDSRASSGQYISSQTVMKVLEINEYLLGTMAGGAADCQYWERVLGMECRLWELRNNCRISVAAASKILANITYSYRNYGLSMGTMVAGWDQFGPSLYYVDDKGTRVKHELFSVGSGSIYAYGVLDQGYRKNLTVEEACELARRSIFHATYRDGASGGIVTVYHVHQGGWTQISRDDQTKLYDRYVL

Homo sapiens = organism: Homo sapiens; test: To identify inhibition of the IFN signalling (Jak-Stat) pathway via expression of an eGFP reporter gene under the control of an IFN-stimulated response element (ISRE) containing MxA promoter.; assay type: functional; conditions: 30 µM
[7] = molecular target: T4, Tyrosyl-tRNA synthetase, putative (Trypanosoma cruzi (strain CL Brener)) (UniProt Q4DSP6); test: Trypanosoma cruzi tyrosyl tRNA synthetase (TcYRS) _High Tyrosine SOP; assay type: functional; conditions: 30 µM; also: in the data most compounds retested in dose-response had high values
T4 sequence (whole entry): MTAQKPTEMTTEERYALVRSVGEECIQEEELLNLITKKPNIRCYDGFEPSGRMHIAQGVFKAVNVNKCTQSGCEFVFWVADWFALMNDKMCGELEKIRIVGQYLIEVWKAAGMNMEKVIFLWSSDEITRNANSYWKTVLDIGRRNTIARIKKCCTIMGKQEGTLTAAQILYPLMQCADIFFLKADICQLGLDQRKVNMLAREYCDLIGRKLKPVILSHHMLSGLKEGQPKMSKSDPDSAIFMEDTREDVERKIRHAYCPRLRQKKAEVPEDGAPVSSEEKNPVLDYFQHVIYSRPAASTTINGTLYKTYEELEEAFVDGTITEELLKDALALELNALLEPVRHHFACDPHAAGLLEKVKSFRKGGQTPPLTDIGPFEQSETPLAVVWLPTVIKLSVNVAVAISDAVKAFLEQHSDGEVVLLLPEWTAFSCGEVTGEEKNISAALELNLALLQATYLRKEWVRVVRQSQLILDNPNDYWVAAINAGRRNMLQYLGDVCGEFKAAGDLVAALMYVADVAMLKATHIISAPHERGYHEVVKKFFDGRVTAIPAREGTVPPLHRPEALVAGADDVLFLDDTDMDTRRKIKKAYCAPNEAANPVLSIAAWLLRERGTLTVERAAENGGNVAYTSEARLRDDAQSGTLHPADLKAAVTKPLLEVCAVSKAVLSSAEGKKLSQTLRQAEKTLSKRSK

[8] = molecular target: T4, Tyrosyl-tRNA synthetase, putative (Trypanosoma cruzi (strain CL Brener)); test: Trypanosoma cruzi tyrosyl tRNA synthetase (TcYRS) SOP; assay type: functional; conditions: 30 µM
[9] = molecular target: Chromo domain-containing protein 1 (Saccharomyces cerevisiae (strain ATCC 204508 / S288c) (Baker's yeast)) (UniProt P32657); test: ScCHD-1 Enzyme Inhibition Assay; assay type: functional; conditions: 30 µM; also: in the data most compounds retested in dose-response had high values
Chain of Chromo domain-containing protein 1 (Saccharomyces cerevisiae (strain ATCC 204508 / S288c) (Baker's yeast)) (P32657 whole entry, the tested form may be a part): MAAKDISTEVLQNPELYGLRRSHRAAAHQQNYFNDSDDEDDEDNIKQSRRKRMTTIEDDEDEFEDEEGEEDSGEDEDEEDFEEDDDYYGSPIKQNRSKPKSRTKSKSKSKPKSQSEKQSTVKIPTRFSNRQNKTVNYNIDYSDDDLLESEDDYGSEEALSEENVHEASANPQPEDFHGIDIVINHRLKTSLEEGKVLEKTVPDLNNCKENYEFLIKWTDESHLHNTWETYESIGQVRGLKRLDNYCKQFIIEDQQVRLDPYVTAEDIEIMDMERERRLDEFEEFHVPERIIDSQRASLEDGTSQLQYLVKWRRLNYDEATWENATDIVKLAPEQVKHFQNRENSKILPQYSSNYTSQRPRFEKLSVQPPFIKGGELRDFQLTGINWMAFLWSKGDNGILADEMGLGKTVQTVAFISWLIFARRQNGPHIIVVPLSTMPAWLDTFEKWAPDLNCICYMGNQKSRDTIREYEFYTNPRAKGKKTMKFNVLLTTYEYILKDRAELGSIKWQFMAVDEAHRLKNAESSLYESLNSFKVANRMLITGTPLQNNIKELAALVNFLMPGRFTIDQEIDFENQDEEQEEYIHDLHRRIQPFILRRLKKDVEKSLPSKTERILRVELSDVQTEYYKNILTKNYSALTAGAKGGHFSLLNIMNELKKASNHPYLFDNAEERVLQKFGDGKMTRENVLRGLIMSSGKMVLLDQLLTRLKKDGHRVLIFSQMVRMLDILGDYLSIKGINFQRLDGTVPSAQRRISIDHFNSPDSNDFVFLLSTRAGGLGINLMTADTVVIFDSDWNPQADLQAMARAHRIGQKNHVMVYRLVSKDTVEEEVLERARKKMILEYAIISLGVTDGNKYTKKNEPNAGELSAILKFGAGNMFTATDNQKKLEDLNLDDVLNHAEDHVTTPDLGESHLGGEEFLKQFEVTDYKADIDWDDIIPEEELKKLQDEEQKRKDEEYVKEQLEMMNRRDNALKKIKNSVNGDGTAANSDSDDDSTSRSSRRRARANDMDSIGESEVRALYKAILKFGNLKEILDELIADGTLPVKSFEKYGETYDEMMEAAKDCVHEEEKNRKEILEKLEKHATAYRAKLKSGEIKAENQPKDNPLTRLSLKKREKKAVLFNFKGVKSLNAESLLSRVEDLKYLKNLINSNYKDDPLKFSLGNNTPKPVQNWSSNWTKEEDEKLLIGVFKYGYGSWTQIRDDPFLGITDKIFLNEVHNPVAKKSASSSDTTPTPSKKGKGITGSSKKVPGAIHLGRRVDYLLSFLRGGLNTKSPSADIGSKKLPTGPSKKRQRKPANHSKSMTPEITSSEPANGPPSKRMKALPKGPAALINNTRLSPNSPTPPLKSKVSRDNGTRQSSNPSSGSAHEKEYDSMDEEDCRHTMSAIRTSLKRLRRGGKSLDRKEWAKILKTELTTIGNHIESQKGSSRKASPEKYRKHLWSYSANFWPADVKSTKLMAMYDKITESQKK

Chain of Sialic acid-binding Ig-like lectin 9 (Homo sapiens) (Q9Y336 whole entry): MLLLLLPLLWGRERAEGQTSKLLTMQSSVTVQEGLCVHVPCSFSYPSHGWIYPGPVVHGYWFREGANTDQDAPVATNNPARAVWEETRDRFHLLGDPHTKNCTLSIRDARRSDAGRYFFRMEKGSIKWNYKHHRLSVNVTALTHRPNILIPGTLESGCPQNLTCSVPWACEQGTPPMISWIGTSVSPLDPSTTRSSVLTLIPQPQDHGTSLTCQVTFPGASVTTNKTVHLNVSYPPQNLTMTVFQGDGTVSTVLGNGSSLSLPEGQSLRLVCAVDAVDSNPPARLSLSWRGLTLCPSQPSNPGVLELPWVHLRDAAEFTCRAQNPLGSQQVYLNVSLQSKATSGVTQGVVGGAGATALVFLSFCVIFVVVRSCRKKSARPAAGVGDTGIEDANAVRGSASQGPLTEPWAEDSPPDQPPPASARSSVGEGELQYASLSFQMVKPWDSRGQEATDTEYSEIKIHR
Chain of Protein translocase subunit SecA (Escherichia coli (strain K12)) (P10408 whole entry): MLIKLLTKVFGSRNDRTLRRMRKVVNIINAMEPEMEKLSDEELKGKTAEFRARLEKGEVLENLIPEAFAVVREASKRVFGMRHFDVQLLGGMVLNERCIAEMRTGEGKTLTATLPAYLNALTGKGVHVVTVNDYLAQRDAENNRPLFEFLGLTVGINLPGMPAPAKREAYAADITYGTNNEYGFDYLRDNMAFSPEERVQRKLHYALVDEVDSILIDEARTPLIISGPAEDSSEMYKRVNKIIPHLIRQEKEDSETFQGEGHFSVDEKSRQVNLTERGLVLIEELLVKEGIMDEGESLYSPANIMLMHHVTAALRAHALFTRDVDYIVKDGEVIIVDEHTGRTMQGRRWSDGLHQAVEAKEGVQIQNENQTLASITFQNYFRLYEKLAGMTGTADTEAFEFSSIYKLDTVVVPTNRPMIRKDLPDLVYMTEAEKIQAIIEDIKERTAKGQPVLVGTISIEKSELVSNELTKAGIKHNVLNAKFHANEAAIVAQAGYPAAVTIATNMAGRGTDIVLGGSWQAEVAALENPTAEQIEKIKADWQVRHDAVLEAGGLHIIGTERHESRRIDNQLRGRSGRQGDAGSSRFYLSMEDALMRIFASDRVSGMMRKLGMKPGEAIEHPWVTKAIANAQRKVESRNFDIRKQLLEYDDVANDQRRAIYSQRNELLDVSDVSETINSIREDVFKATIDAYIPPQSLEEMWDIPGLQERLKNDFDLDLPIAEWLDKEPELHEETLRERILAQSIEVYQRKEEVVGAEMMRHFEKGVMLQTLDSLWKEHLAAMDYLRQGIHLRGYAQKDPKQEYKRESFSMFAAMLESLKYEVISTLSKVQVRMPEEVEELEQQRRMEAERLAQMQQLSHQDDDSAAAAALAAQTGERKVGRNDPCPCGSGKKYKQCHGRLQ

SMILES	Percent Effect [1] [%]	Percent Effect [2] [%]	Percent Effect [3] [%]	Percent Effect [4] [%]	Percent Effect (Trypanosoma cruzi) [%]	Percent Effect [5] [%]	Percent Effect [6] [%]	Percent Effect (Homo sapiens) [%]	Percent Effect [7] [%]	Percent Effect [8] [%]	Percent Effect [9] [%]
CNS(=O)(=O)c1cccc(CNC(=O)c2c(C)oc(C)c2C)c1	-3.91	19	6.49	-6.49	3.79	-1.07	18.4	7.61	2.08	15.2	53.2
Cc1nc2cc(C3CCN(Cc4cccc(F)c4F)C3)nn2c(O)c1C (stereo not given)	-0.873	12.2	12.9	-3.49	0.988	-1.16	2.81	10.8	3.23	11.7	-14.4
Cc1ccc2c(c1)C1(CCNCC1)CN2C(=O)CN(C)C	-3.67	10.8	5.31	-2.86	-7.14	1.59	15.7	14.1	5.41	12.8	-2.47
O=C(c1cc[nH]n1)N1CCC(Nc2cccnn2)CC1	-5.6	7.79	1.01	-11.8	8.52	-2.74	9.62	5.31	6.67	11.8	-18.4
COCC(NC(=O)c1cc[nH]n1)c1cccc(C(F)(F)F)c1 (stereo not given)	-5.2	16.4	-2.13	16	3.92	0.455	6.03	15.4	4.3	7.5	-5.07
Cc1ccsc1CNC(=O)Cc1c(C)nc2c(c1C)c(=O)[nH]n2C	-4.14	10.4	5.94	8.57	-2.06	2.32	5.25	21.2	2.86	11.8	-20.4
O=C1NCCN1C1CCCN(Cc2coc(-c3ccc(F)cc3)n2)C1 (stereo not given)	-10.2	-8.11	-13.5	25.4	10.9	-1.29	0.898	57.5	5.94	15.8	-6.73
O=C(COc1cccc2c1CCC2=O)NCCOc1ccccc1	-0.203	2.63	-0.945	-8.98	-6.33	3.55	9.68	40.1	-1.06	0	-2.69
c1ccc2cc(OCCN3CCOC(Cn4cncn4)C3)ccc2c1 (stereo not given)	-4.49	6.33	-0.381	14	2.77	-1.5	10.3	5.72	4.17	10.1	-6.36
COc1cccc(OCC2CCCN(C(=O)c3cnc(C)nc3O)C2)c1 (stereo not given)	0.517	8.11	-1.51	13.5	5.02	11.9	7.24	-19	7.94	17.1	-2.95
O=C1N(Cc2cccc(F)c2F)CCCC1(O)CNC1CCCC1 (stereo not given)	-6.14	16	-3.79	22.4	5.55	7.29	4.36	4.41	3.83	6.17	97.3
Cc1ccc2c(n1)N(CCN(C)C)CCN(C(=O)c1ccc[nH]1)C2	-0.711	10.7	6.26	-13	-8.07	1.63	18.6	-6.38	1.06	3.85	-1.69
Cc1occc1C(=O)N1CCO[C@H]2[C@@H](Oc3ccccn3)CC[C@@H]21	-1.87	0	5.36	1.56	0.984	0.699	9.25	5.34	3.19	3.85	4.85
O=C(c1ccn(-c2cccc(Cl)c2)n1)N1CCN(C2CC2)CC1	-11.5	10.4	-3.12	2.64	-4.49	-1.78	27.5	29.6	-0.971	-4.88	-3.18
CC(=O)c1c(F)cccc1N1CCC(Cc2cccnc2)CC1	-2.45	8.22	-4.3	3.69	6.15	2.4	-1.46	57.7	7.29	13.6	-9.38
CNC(=O)c1cnc(/C=C/c2cc(OC)cc(OC)c2)s1	-6.6	-5.41	-2.31	7.75	-6.25	0.417	21.4	18.1	1.98	-6.1	-3.49
COC(C(=O)N1CCN(c2cccc(Cl)c2)C(=O)C1)c1ccccc1 (stereo not given)	-1.02	0	0.72	1	-2.7	3.33	14.7	0.627	3.7	9.76	-4.32
COc1ccc(OC)c(C(O)CN2CC(n3cccn3)C2)c1 (stereo not given)	-3.82	-10.5	2.67	6.6	9.02	4.98	9.52	-12.8	6.37	9.76	-8.21
Cc1cc(-c2cnc(N3CCNC(=O)C3)nc2-c2cccnc2C)on1	-2.87	8	5.98	8.08	1.97	-2.1	7.49	1.83	5.32	11.5	-10.5
CCCc1noc(CCC(=O)N2CCCC2c2ccsc2)n1 (stereo not given)	-3.59	-55.7	0.791	6.07	1.6	-2.28	-0.409	-2.86	-2.46	-1.27	-4.16
